The term AC50 denotes the concentration at which the activity in the assay is half-maximal.

SMILES strings stand for the structures. Inconclusive results are not listed. Active and inactive are the calls of the source. The calls were made as follows: active = hit-call score of the fitted dose curve at least 0.9, where 1 is the maximum; inconclusive = response in the unintended direction; inactive = score below 0.9.

Sequence of human Vitamin D Receptor (VDR), VDR (gene 7421) (P11473 whole entry, looked up, the tested form may be a part): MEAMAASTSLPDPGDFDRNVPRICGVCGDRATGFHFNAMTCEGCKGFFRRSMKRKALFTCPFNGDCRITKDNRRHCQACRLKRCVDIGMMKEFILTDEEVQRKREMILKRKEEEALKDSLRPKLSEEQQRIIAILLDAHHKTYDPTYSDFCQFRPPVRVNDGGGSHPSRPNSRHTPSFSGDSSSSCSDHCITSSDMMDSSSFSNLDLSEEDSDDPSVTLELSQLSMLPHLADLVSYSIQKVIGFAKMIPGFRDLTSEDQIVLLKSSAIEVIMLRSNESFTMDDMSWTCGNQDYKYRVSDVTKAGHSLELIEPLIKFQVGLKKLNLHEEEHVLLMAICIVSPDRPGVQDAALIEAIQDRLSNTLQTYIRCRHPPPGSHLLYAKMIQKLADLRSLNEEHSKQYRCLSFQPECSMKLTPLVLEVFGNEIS

The test addresses human Vitamin D Receptor (VDR), VDR (gene 7421) (UniProt P11473). The experiment in a line: ATG_VDR_TRANS: Attagene TRANS-FACTORIAL HepG2 Assay for human Vitamin D Receptor (VDR) (AID 2283022). A digest of the protocol:
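Fluorescence of labelled reporter cDNA fragments, resolved by capillary electrophoresis, gives mRNA induction after 24 h treatment of HepG2 cells carrying transfected Gal4-fusion reporter units. Activity is fitted in the positive direction with DMSO as baseline.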
On to `CCCCCCCCCCC=CC#N`, for which the compound was classed as inactive.
Same read-out and setting: for `Cc1cccc(N(C)C(=S)Oc2ccc3ccccc3c2)c1` the value was “inactive”; for `COc1ccc([C@@H]2CC(=O)c3c(O)cc(O[C@@H]4O[C@H](CO[C@@H]5O[C@@H](C)[C@H](O)[C@@H](O)[C@H]5O)[C@@H](O)[C@H](O)[C@H]4O)cc3O2)cc1OC`, “inactive”; for `NNC(=O)c1cccc(C(=O)NN)c1`, “inactive”.
Regarding `CN(C)c1ccc(C(=N)c2ccc(N(C)C)cc2)cc1`, the half-maximal activity concentration (AC50) was 156 µM (active).
For the compound `CC=CC(F)(F)C(F)(F)C(F)(F)F`, the call was inactive.
On the same count and under the same terms, as for `CC1(C)O[C@@H]2C[C@H]3[C@@H]4C[C@H](F)C5=CC(=O)CC[C@]5(C)[C@H]4[C@@H](O)C[C@]3(C)[C@]2(C(=O)CO)O1`, the entry is “inactive”; as for `CC(CC=O)CCCC(C)(C)O` (stereo not drawn), “inactive”.
On the same count and under the same terms, for `Cc1cccc(C(=O)O)c1` the value was “inactive”; for `CC(C)(C)C(=O)C=Cc1ccc(Cl)cc1`, “inactive”.
Consider `CCOC(=O)Cc1cccc2ccccc12`, for which the call was inactive.
For the compound `CC=CCO`, the outcome was inactive.
Consider `OCCN(CCO)c1ccccc1`, for which the call was inactive.
On to `O=P(O)(O)Oc1ccccc1`, for which the compound was called inactive.
On the same count and under the same terms, for `CC(C)c1ccc2cc(C(C)C)ccc2c1` the value was “inactive”; for `O=C(O)CCCCCCCCCC(=O)O`, “inactive”; for `CC(=O)[C@@]1(O)CC[C@H]2[C@@H]3C[C@H](C)C4=CC(=O)C=C[C@]4(C)[C@@]3(F)[C@@H](O)C[C@@]21C`, “inactive”.
On to `C1=CCCC1`, for which the result was inactive.
On to `Cc1cc(C)c(C)c(O)c1`, for which the outcome was inactive.
Still for that read-out and setting: as for `COc1c2ccoc2cc2oc(=O)ccc12`, the entry is “inactive”; as for `C=CC(=O)OCCOC(=O)C=C`, “inactive”.
On the same count and under the same terms, as for `C1=Cc2ccccc2C1`, the entry is “inactive”; as for `CC1(C)O[C@@H]2C[C@H]3[C@@H]4C[C@H](F)C5=CC(=O)C=C[C@]5(C)[C@@]4(F)[C@@H](O)C[C@]3(C)[C@]2(C(=O)CO)O1`, “inactive”.

The record behind these values is PubChem BioAssay (EPA / NIEHS).
